Data published in PubChem BioAssay (Tox21).
Inconclusive results are not listed. Calls of active or inactive are those of the source. Unless noted, calls follow the shape of the dose curve; as a rule, active = well fitted curve in the direction sought with a large enough effect in the repeat runs; inconclusive = weak or mixed curves; inactive = no such curve, though single readings can be large; an effect the other way counts as inactive or inconclusive.

What was measured:
[1] = qHTS assay for small molecules that induce genotoxicity in human embryonic kidney cells expressing luciferase-tagged ATAD5 (AID 651632); also: nearly all actives have a fitted effect of over 15% in size
Summary of the method: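 A rise in luciferase signal from ATAD5-tagged HEK293T cells marks genetic stress. Cells were exposed to compounds for 16 hr at 37C, 5% CO2, then luciferase was quantified after a 30 min room-temperature incubation with Amplite.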

[2] = qHTS assay to test for compound auto fluorescence at 590 nm (red) in HepG2 cells (AID 720674)
Summary of the method: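 Rose Bengal sodium served as the red fluorophore standard. HepG2 monolayers (overnight attachment, MEM with 10% FBS) were exposed to test compounds for 1 hr at 37 C and read at Ex 540/Em 590 nm.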

[3] = qHTS assay to test for compound auto fluorescence at 535 nm (green) in HepG2 cells (AID 720675)
[4] = qHTS assay to test for compound auto fluorescence at 460 nm (blue) in HEK293 cells (AID 720678)
Summary of the method: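 Measured: blue fluorescence (Ex 405/Em 460 nm) of compound-treated HEK293 cells, incubated overnight at 37C with 5% CO2 and scaled to triamterene equivalents.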

[5] = qHTS assay to test for compound auto fluorescence at 590 nm (red) in HEK293 cells (AID 720679)
Summary of the method: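 Using HEK293 cells at 2,000 per well, the screen added 23 nL of each compound after cell attachment and incubated overnight (37C, 5% CO2). The plate reader then captured red-label fluorescence, Ex/Em 540/590nm.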

[6] = qHTS assay to test for compound auto fluorescence at 535 nm (green) in HEK293 cells (AID 720680)
[7] = qHTS assay to test for compound auto fluorescence at 460 nm (blue) in HEK293 cell free culture (AID 720681)
Summary of the method: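 Test compounds were pinned into cell-free culture medium (DMEM with 10% FBS) and fluorescence was read directly at Ex/Em 405/460 nm. Signals were expressed as fluorescence equivalents of triamterene, with DMSO vehicle as control.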

[8] = qHTS assay to test for compound auto fluorescence at 535 nm (green) in HEK293 cell free culture (AID 720682)
Summary of the method: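 Using fluorescein as calibrant, autofluorescence was quantified at 485/535 nm in cell-free DMEM containing 10% FBS after pintool addition of compound or vehicle.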

[9] = qHTS assay to test for compound auto fluorescence at 590 nm (red) in HEK293 cell free culture (AID 720683)
Summary of the method: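 Tox21 10K library compounds were pinned into cell-free DMEM with 10% FBS and fluorescence was read at excitation 540 nm. Activity is expressed as Rose Bengal sodium equivalency.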

[10] = qHTS assay to test for compound auto fluorescence at 590 nm (red) in HepG2 cell free culture (AID 720684)
Summary of the method: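 Readout: intrinsic compound fluorescence at 590 nm emission after 540 nm excitation, scaled to Rose Bengal sodium. Matrix was cell-free MEM with 10% FBS; DMSO vehicle wells served as control.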

[11] = qHTS assay to test for compound auto fluorescence at 535 nm (green) in HepG2 cell free culture (AID 720686)
[12] = qHTS assay to test for compound auto fluorescence at 460 nm (blue) in HepG2 cells (AID 720687)
Summary of the method: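 Cells (2,000/well in MEM with 10% FBS) attached overnight at 37 C, then were exposed to compound or DMSO for 1 hr at 37 C, 5% CO2. Fluorescence read at Ex/Em 405/460 nm, expressed as triamterene-equivalent signal.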

[13] = biological target: Glucocorticoid receptor (Homo sapiens) (UniProt P04150); assay: qHTS assay to identify small molecule agonists of the glucocorticoid receptor (GR) signaling pathway (AID 720691; active = well fitted activation curve with a large enough effect in the signal ratio in the repeat runs, not every such curve was filed as active; the % refers to the signal ratio)
Summary of the method: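 Agonist-mode qHTS in HeLa cells stably expressing a glucocorticoid-response-element beta-lactamase reporter. Fluorescence intensity read with FRET substrate (2 h, room temperature) after 18 h compound treatment at 37 C.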

[14] = qHTS assay for small molecule agonists of the p53 signaling pathway - cell viability (AID 651633; calls by dose curve;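 also: p53RE-bla HCT reporter cells with a stable beta-lactamase p53 reporter; series mostly up to about 83 µM; nearly all actives have a fitted effect of over 30% in size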)
Summary of the method: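 p53RE-bla cells, seeded at 4,000 per well and rested 5 h at 37 C/5% CO2, received compounds in DMSO for 16 h at 37 C. CellTiter-Glo was then added, and luminescence was read after 30 min at room temperature to gauge cytotoxicity.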

[15] = qHTS assay for small molecule disruptors of the mitochondrial membrane potential - cell viability (AID 720634; calls by dose curve;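 also: human HepG2 liver cancer cells; series mostly up to about 83 µM; nearly all actives have a fitted effect of over 20% in size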)
Summary of the method: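 Cytotoxicity was quantified from ATP content by CellTiter-Glo luminescence in the same wells as the MMP dye read-out. HepG2 (2,000 cells/well) were plated overnight and exposed to compounds for 1 hr at 37 C.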

[16] = qHTS assay for small molecule disruptors of the mitochondrial membrane potential (AID 720635)
Summary of the method: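 HepG2 cells (2,000/well) attached overnight at 37C, then took compound for 1 hr at 37C, 5% CO2. Mito-MPS dye was added for 30 min; fluorescence was read at 490/535 nm (monomers) and 540/590 nm (aggregates).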

[17] = qHTS assay to test for compound auto fluorescence at 460 nm (blue) in HepG2 cell free culture (AID 720685)
Summary of the method: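 Cell-free plates of MEM plus 10% FBS received 23 nL compound or DMSO vehicle; blue-channel (405/460 nm) intensity scored against triamterene as reference fluorophore.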

[18] = biological target: Glucocorticoid receptor (Homo sapiens) (UniProt P04150); assay: qHTS assay to identify small molecule antagonists of the glucocorticoid receptor (GR) signaling pathway (AID 720692; active = well fitted inhibition curve with a large enough effect in the signal ratio in the repeat runs, not every such curve was filed as active; the % refers to the signal ratio)
Summary of the method: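 Inhibition of dexamethasone-driven (5 nM final) beta-lactamase expression was measured in GRE-reporter HeLa cells over 18 h at 37C. Fluorescence was read after 2 h with the B/G FRET substrate at room temperature.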

[19] = qHTS assay for small molecules that induce genotoxicity in human embryonic kidney cells expressing luciferase-tagged ATAD5 - cell viability (AID 651634; calls by dose curve; also: nearly all actives have a fitted effect of over 25% in size)
Summary of the method: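 Cytotoxicity counter-readout: after 15.5 hr compound treatment at 37C, live-cell protease activity in ATAD5-luciferase HEK293T cells measured by CellTiter-Fluor fluorescence, 30 min development at 37C.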
% is scaled to controls: 0 for no effect and ±100 for the full control effect.

Sequence of Glucocorticoid receptor (Homo sapiens) (P04150 whole entry, looked up): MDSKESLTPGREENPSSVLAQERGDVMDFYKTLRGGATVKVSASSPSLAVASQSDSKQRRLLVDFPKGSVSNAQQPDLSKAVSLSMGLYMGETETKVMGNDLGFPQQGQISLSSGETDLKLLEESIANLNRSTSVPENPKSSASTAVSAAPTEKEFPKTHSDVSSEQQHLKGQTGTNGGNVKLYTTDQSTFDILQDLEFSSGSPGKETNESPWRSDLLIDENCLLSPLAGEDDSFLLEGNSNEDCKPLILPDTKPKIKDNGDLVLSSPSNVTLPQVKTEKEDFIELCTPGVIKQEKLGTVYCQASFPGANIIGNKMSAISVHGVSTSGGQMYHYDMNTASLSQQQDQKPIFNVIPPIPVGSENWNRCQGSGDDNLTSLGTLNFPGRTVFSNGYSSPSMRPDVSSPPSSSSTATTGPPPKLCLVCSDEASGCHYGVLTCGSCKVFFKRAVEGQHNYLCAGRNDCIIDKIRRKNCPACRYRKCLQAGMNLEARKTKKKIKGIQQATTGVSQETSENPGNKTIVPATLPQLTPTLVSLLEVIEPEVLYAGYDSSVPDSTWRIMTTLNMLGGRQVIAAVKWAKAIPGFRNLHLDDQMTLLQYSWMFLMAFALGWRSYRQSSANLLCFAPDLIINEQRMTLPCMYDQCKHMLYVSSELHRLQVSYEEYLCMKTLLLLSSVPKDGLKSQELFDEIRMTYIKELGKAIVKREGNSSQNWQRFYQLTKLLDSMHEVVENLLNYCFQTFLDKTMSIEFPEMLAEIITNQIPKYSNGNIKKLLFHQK

COc1cc2c(Nc3ccc(Br)cc3F)ncnc2cc1OCC1CCN(C)CC1
inactive: outcome [1] | outcome [2] | outcome [3] | outcome [4] | outcome [5] | outcome [6] | outcome [7] | outcome [8] | outcome [9] | outcome [10] | outcome [11] | outcome [12] | Potency [13]

Cc1cccc(Nc2ccncc2S(=O)(=O)NC(=O)NC(C)C)c1
inactive: outcome [1] | outcome [14] | outcome [15] | Potency [16] | fluorescence, relative to Rose Bengal [2] -0.554% [at 18.6 µM] | fluorescence, % of fluorescein control [3] 0.0113% [at 18.6 µM] | fluorescence, % of fluorescent control [5] 0.875% [at 18.6 µM] | fluorescence, % of fluorescein [6] -0.12% [at 18.6 µM] | fluorescence, % of fluorescent control [7] -0.219% [at 18.6 µM] | activity change [8] -0.379% [at 18.6 µM] | fluorescence, % of fluorescent control [9] 0.257% [at 18.6 µM] | fluorescence, % of Rose Bengal [10] -0.0539% [at 18.6 µM] | fluorescence, % of fluorescent control [17] -0.124% [at 18.6 µM] | fluorescence, % of fluorescein control [11] 0.0067% [at 18.6 µM] | Potency [13] | outcome [18]

CO[Si](CCCCl)(OC)OC
inactive: outcome [1] | outcome [14] | outcome [15] | outcome [4] | outcome [5] | outcome [6] | outcome [7] | outcome [8] | outcome [9] | outcome [10] | outcome [11] | outcome [12] | Potency [13] | outcome [18]

CC1=NN(c2ccc(S(=O)(=O)O)cc2)C(=O)C1N=Nc1ccccc1 (stereo not drawn)
inactive: outcome [1] | outcome [14] | outcome [15] | outcome [2] | outcome [5] | outcome [6] | outcome [7] | outcome [8] | outcome [9] | outcome [10] | outcome [17] | outcome [11] | outcome [12] | Potency [13] | outcome [18]

COc1cc2c3cc1Oc1cc(ccc1O)C[C@@H]1c4c(cc(OC)c(O)c4Oc4ccc(cc4)C[C@@H]3N(C)CC2)CC[N+]1(C)C
inactive: outcome [1] | outcome [14] | Potency [16] | outcome [2] | outcome [3] | outcome [4] | outcome [5] | outcome [6] | outcome [7] | outcome [8] | outcome [9] | outcome [11] | outcome [12]

Nc1cc(Cl)cc(S(=O)(=O)O)c1O
inactive: outcome [1] | Potency [19] | outcome [15] | outcome [3] | outcome [4] | outcome [5] | outcome [6] | outcome [7] | outcome [8] | outcome [9] | outcome [10] | outcome [17] | outcome [11]

COCCOCCOCCOC
inactive: outcome [14] | Potency [19] | outcome [15] | Potency [16] | outcome [2] | outcome [3] | outcome [4] | outcome [5] | outcome [6] | outcome [7] | outcome [8] | outcome [9] | outcome [10] | outcome [17] | outcome [11] | outcome [12] | Potency [13] | outcome [18]

C[C@@H]1C[C@H]2[C@@H]3C[C@H](F)C4=CC(=O)C=C[C@]4(C)[C@@]3(F)[C@@H](O)C[C@]2(C)[C@@]1(O)C(=O)CO
inactive: outcome [14] | Potency [19] | outcome [15] | fluorescence, % of fluorescein control [3] 0.0352% [at 18.6 µM] | fluorescence, % of triamterene [4] -0.0057% [at 18.6 µM] | fluorescence, % of fluorescent control [5] -0.084% [at 18.6 µM] | fluorescence, % of fluorescein [6] 0.12% [at 18.6 µM] | activity change [8] 0.0847% [at 18.6 µM] | fluorescence, % of fluorescent control [9] -0.0134% [at 18.6 µM] | fluorescence, % of Rose Bengal [10] 0.414% [at 18.6 µM] | fluorescence, % of fluorescein control [11] 0.0581% [at 18.6 µM] | fluorescence, % of fluorescent control [12] -0.0249% [at 18.6 µM]

Cc1cccc(NC(=S)N(C)C)c1
inactive: outcome [1] | Potency [19] | outcome [15] | outcome [2] | outcome [3] | outcome [4] | outcome [5] | outcome [6] | outcome [7] | outcome [8] | outcome [9] | outcome [17] | outcome [11] | outcome [12] | Potency [13]

COc1ccc(N=Nc2cc(C)c(N=Nc3ccc(S(=O)(=O)O)cc3)cc2OC)cc1
inactive: outcome [1] | Potency [19] | outcome [2] | outcome [3] | outcome [4] | outcome [5] | outcome [6] | outcome [7] | outcome [8] | outcome [9] | outcome [10] | outcome [11] | outcome [12] | Potency [13]

Nc1ccc(/C=C/c2ccc(N)cc2S(=O)(=O)O)c(S(=O)(=O)O)c1
inactive: outcome [14] | outcome [15] | Potency [16] | outcome [5] | outcome [6] | outcome [7] | outcome [8] | outcome [9] | outcome [10] | outcome [17] | outcome [11] | outcome [12] | Potency [13]

COc1cccc2sc(N)nc12
inactive: outcome [1] | outcome [14] | outcome [15] | outcome [2] | outcome [3] | outcome [4] | outcome [5] | outcome [6] | outcome [7] | outcome [8] | outcome [9] | outcome [10] | outcome [17] | outcome [11]

CC(C)CCC(=O)CCC(C)C
inactive: outcome [1] | outcome [14] | outcome [15] | outcome [2] | outcome [3] | outcome [4] | outcome [5] | outcome [6] | outcome [7] | outcome [8] | outcome [9] | outcome [10] | outcome [17] | outcome [11] | outcome [12] | Potency [13]

C[C@H](CCC(=O)O)[C@H]1CC[C@H]2[C@@H]3[C@H](O)C[C@@H]4C[C@H](O)CC[C@]4(C)[C@H]3C[C@H](O)[C@]12C
inactive: outcome [1] | outcome [14] | outcome [15] | outcome [2] | outcome [3] | outcome [4] | outcome [5] | outcome [6] | outcome [7] | outcome [8] | outcome [9] | outcome [10] | outcome [17] | outcome [11] | outcome [12] | Potency [13] | outcome [18]
